Test results reported in PubChem BioAssay (NCATS).
Where “and” joins values, the source holds several entries; their conditions need not be identical. Equal entries are not always repeated. Records with an inconclusive call do not appear. Calls of active or inactive are those of the source. Unless noted, calls follow the shape of the dose curve; as a rule, active = well fitted curve in the direction sought with a large enough effect; inconclusive = small, poorly fitted or top-dose-only effect, or another doubt; inactive = no such curve, though single readings can be large; an effect the other way counts as inactive or inconclusive.

Legend:
[1] = qHTS assay for small molecule agonists of the antioxidant response element (ARE) signaling pathway measured by Nrf2-dependant transcriptional activity (AID 720636; active = well fitted curve in the direction sought with a large enough effect in the repeat runs; an effect the other way counts as inactive or inconclusive; also: potency is read from the fitted curve at half-maximal effect); conditions: ARE-luc HepG2, Nrf2 luciferase reporter, 16 h; series mostly up to 92.4 µM
How it was run: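 In HepG2 cells engineered with an Nrf2-responsive luciferase gene, ARE induction was quantified as luminescence after 16 hr compound treatment at 37 C.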

[2] = qHTS assay for small molecule agonists of the antioxidant response element (ARE) signaling pathway measured by Nrf2-dependant transcriptional activity - cell viability counter screen (AID 720653; active = well fitted curve in the direction sought with a large enough effect in the repeat runs; an effect the other way counts as inactive or inconclusive; also: % is scaled to controls: 0 for no effect and ±100 for the full control effect); conditions: ARE-bla HepG2 viability, CellTiter-Glo ATP luminescence, 16 h; stronger effect = lower value
How it was run: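 Cytotoxicity counter screen: intracellular ATP quantified by CellTiter-Glo luminescence in the same ARE-bla HepG2 plates, after 16 h compound exposure and a 2 h beta-lactamase substrate step.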

[3] = qHTS Assay for Identifying Gametocytocidal Compounds (AID 743244);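 also: % is scaled to controls: 0 for no effect and ±100 for the full control effect; actives lower the fluorescent signal which means gametocytes are killed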; conditions: P. falciparum 3D7 stage III-V gametocytes, alamarBlue, 72 h; max response: stronger effect = lower value
How it was run: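 Late gametocytes (III–V), P. falciparum 3D7; 72 h drug, then 24 h alamarBlue; resazurin reduction read by fluorescence.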

[4] = qHTS assay for cell viability of HEK293 cells (AID 743288); conditions: ATP luminescence (CellTiter-Glo), 18 h; max response: stronger effect = lower value; also: % is scaled to controls: 0 for no effect and ±100 for the full control effect; nearly all actives have a fitted effect of over 50% in size
How it was run: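 The Tox21 protocol used parental HEK293 cells treated for 18 h at 37 C with compounds delivered by pintool; ATP-coupled luminescence after 30 min at room temperature gave viability.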

[5] = qHTS assay for cell viability of the p53RE-bla HCT-116 cell line (AID 743292); conditions: p53RE-bla HCT-116 viability, ATP luminescence, 16 h; series mostly up to 95 µM; also: % is scaled to controls: 0 for no effect and ±100 for the full control effect; nearly all actives have a fitted effect of over 55% in size
How it was run: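 Intracellular ATP of p53RE-bla HCT-116 cells measured by luciferase luminescence following 16 h compound incubation at 37 C; DMSO-only wells served as vehicle controls.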

[6] = qHTS assay to identify small molecule inhibitors of chordoma cells - UCH-1 (AID 1259355); conditions: UCH-1 chordoma viability, CellTiter-Glo, 48 h, combination, with auranofin plus four topoisomerase inhibitors; series mostly up to 46.1 µM; also: % is scaled to controls: 0 for no effect and ±100 for the full control effect; nearly all actives have a fitted effect of over 55% in size
How it was run: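 Seed 800 cells per well; incubate overnight at 37 C, 5% CO2. Add test compounds (15 concentrations), then the auranofin–topoisomerase-agent combination. Incubate 48hr, add CellTiter-Glo, wait 30min, read luminescence.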

[7] = qHTS assay to identify small molecule inhibitors of chordoma cells - UCH-2 (AID 1259356); conditions: UCH-2 chordoma viability, CellTiter-Glo ATP luminescence, 48 h; series mostly up to 46.1 µM; also: % is scaled to controls: 0 for no effect and ±100 for the full control effect
[8] = qHTS assay for small molecule antagonists of the retinoid-related orphan receptor gamma (ROR-gamma) signaling pathway - cell viability counter screen (AID 720652; active = well fitted curve in the direction sought with a large enough effect in the repeat runs; an effect the other way counts as inactive or inconclusive;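 also: CHO reporter cells with doxycycline-induced ROR-gamma expression; compound exposure lasted 16 hr before ATP read; % is scaled to controls: 0 for no effect and ±100 for the full control effect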); conditions: RORgamma reporter cell line viability counter screen; series mostly up to 92.2 µM
How it was run: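 CHO cells carrying TET-inducible ROR and RORE-luciferase reporter, plated 5 hr, then dosed with compound plus doxycycline. After 16 hr at 37 C, viability read as intracellular ATP by CellTiter-Glo luminescence.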

NCCO/C=C/[C@H](N)C(=O)O
inactive: Potency [1] | max response [2] 6.58% | max response [3] -0.535% | max response [4] -5.56% | outcome [5] | Potency [6] | Potency [7]

OC[C@H]1O[C@@](CO)(O[C@H]2O[C@H](CO)[C@@H](O)[C@H](O)[C@H]2O)[C@@H](O)[C@@H]1O
inactive: Potency [1] | max response [2] -5.77% | max response [4] -4.31% | outcome [5] | Potency [6] | Potency [7]

CO/N=C(/C(=O)N[C@@H]1C(=O)N2C(C(=O)O)=C(COC(N)=O)CS[C@H]12)c1ccco1
inactive: Potency [1] | outcome [8] | max response [2] 4.41% | max response [3] -11% and 13.4% | max response [4] 2.57% | Potency [6] | Potency [7]

OB(O)O
inactive: Potency [1] | outcome [8] | max response [2] -7.44% and 3.96% | max response [3] 7.6% | max response [4] -3.91% and 5.45% | Potency [6] | Potency [7]

[O-][N+](=Nc1ccccc1)c1ccccc1
inactive: outcome [8] | max response [2] -2.2% | max response [3] 18.6% | max response [4] -0.626% | Potency [6] | Potency [7]

NCCN
inactive: Potency [1] | outcome [8] | max response [2] -3.91% | max response [3] 20.9% | max response [4] -4.96% | outcome [5] | Potency [6] | Potency [7]

N[C@@H](Cc1cc(I)c(Oc2ccc(O)c(I)c2)c(I)c1)C(=O)O
inactive: Potency [1] | max response [2] -4.18% | max response [3] 3.17% | max response [4] -8.83% | outcome [5] | Potency [6] | Potency [7]

CC(CNC(=O)c1cccnc1)NC(=O)c1cccnc1 (centres undefined)
inactive: max response [3] -8.6% | Potency [6] | Potency [7]

Cc1ccc(S(=O)(=O)NCl)cc1
inactive: Potency [1] | max response [2] -0.456% | max response [3] 4.72% | max response [4] -7.16% | Potency [6] | Potency [7]

CCCCCCCCCCCCCCCCCC(=O)OC[C@@H](O)[C@H]1OC[C@H](O)[C@H]1O
inactive: Potency [1] | max response [2] -0.0548% | max response [3] -8.87% | max response [4] -11.8% | Potency [6] | Potency [7]

CC(C)CCC[C@@H](C)[C@H]1CC[C@H]2[C@@H]3CC=C4C[C@@H](O)CC[C@]4(C)[C@H]3CC[C@]12C
inactive: Potency [1] | max response [2] -4.46% | max response [3] -0.629% | max response [4] -8.56% | outcome [5] | Potency [6] | Potency [7]

CC(C)(C)CC(C)(C)c1ccc(OCCO)cc1
inactive: Potency [1] | max response [2] -18% | max response [3] 12.7% | max response [4] -25.1% | Potency [6] | Potency [7]

Nc1nccs1
inactive: Potency [1] | max response [2] -16.1% | max response [3] 1.76% | max response [4] -5.55% | Potency [6] | Potency [7]

OCc1ccccc1
inactive: Potency [1] | outcome [8] | max response [2] -4.76% | max response [3] 0.478% | max response [4] 7.92% | Potency [6] | Potency [7]

CC1=CC(=O)NS(=O)(=O)O1
inactive: Potency [1] | outcome [8] | max response [2] 6.07% and 6.81% | max response [3] -2.22% | max response [4] -5.77% and -0.759% | Potency [6] | Potency [7]

OC[C@H]1O[C@@H]2O[C@H]3[C@H](O)[C@@H](O)[C@@H](O[C@H]4[C@H](O)[C@@H](O)[C@@H](O[C@H]5[C@H](O)[C@@H](O)[C@@H](O[C@H]6[C@H](O)[C@@H](O)[C@@H](O[C@H]7[C@H](O)[C@@H](O)[C@@H](O[C@H]1[C@H](O)[C@H]2O)O[C@@H]7CO)O[C@@H]6CO)O[C@@H]5CO)O[C@@H]4CO)O[C@@H]3CO
inactive: Potency [1] | outcome [8] | max response [2] -2.78% and 5.87% | max response [3] -7.1% | max response [4] -12.8% and 1.56% | outcome [5] | Potency [6] | Potency [7]

COC(=O)c1ccccc1O
inactive: Potency [1] | outcome [8] | max response [2] 1.24% and 5.57% | max response [3] 3.79% | max response [4] -4.62% and -2.27% | Potency [6] | Potency [7]

C=C(C)C1CC=C(C)CC1 (centres undefined)
inactive: Potency [1] | max response [2] -0.676% and -5.86% | max response [3] 0.817% | max response [4] -3.42% and -10.2% | outcome [5] | Potency [6] | Potency [7]

CC(C)CCCCCCc1ccc(O)cc1
inactive: Potency [1] | max response [2] -6.03% | max response [3] 9.95% | max response [4] -15.7% | Potency [6] | Potency [7]

C=C1C(CCl)(CCl)C2(Cl)C(Cl)C(Cl)C1(Cl)C2(Cl)Cl (centres undefined)
inactive: max response [3] -0.376% | Potency [6] | Potency [7]
active: Potency [1] 66.8 µM

O=C(OCc1ccccc1)c1ccc(O)cc1
inactive: max response [2] -5.99% | max response [3] 1.16% | max response [4] -7.01% | Potency [6] | Potency [7]

CCCCC(CC)COS(=O)(=O)O (centres undefined)
inactive: Potency [1] | max response [2] 8.31% | max response [3] -3.23% | max response [4] 8.79% | Potency [6] | Potency [7]

COc1ccc([C@@H]2CC(=O)c3c(O)cc(O[C@@H]4O[C@H](CO[C@@H]5O[C@@H](C)[C@H](O)[C@@H](O)[C@H]5O)[C@@H](O)[C@H](O)[C@H]4O)cc3O2)cc1O
inactive: max response [3] 22.8% | Potency [6] | Potency [7]

c1ccc2ccccc2c1
inactive: Potency [1] | outcome [8] | max response [2] 1.06% and 1.45% | max response [3] 6.18% | max response [4] -14.2% and 4.14% | Potency [6] | Potency [7]

CC(C)[C@@H]1CC[C@@H](C)C[C@H]1O
inactive: Potency [1] | max response [2] 0.622% | max response [4] -12.7% | Potency [6] | Potency [7]

CC(O)[C@H]1CC[C@H]2[C@@H]3CC[C@@H]4C[C@@H](O)CC[C@]4(C)[C@H]3CC[C@]12C (some centres undefined)
inactive: max response [3] 4.2% | Potency [6] | Potency [7]

CC/C=C\C/C=C\C/C=C\CCCCCCCC(=O)O
inactive: outcome [8] | max response [2] -3.01% | max response [3] 13.1% | max response [4] -4.87% | Potency [6] | Potency [7]

Cc1ncc[nH]1
inactive: Potency [1] | outcome [8] | max response [2] 2.15% | max response [3] 20% | max response [4] -10.6% | Potency [6] | Potency [7]

CC(C)O
inactive: Potency [1] | outcome [8] | max response [2] 2% | max response [3] 0.211% | max response [4] -16.4% | Potency [6] | Potency [7]

O.O.O.O.O.O.O.O=S(=O)([O-])[O-].[Co+2]
inactive: Potency [1] | max response [2] -4.91% | max response [3] 0.797% | max response [4] 1.41% | Potency [6] | Potency [7]

CN(C)C=Nc1c(I)cc(I)c(CCC(=O)O)c1I
inactive: max response [3] 14.5% | Potency [6] | Potency [7]

CN(CCO)CC(O)Cn1cnc2c1c(=O)n(C)c(=O)n2C (centres undefined) (tested in a mixture with another compound)
inactive: Potency [1] | max response [2] 2.54% | max response [3] 2.62% | max response [4] -3.27% | Potency [6] | Potency [7]

C/C=C/C=C/C(=O)O
inactive: Potency [1] | outcome [8] | max response [2] -1.45% | max response [3] -7.74% | max response [4] 0.0589% | Potency [6] | Potency [7]

Nc1ccc(N=Nc2ccccc2)c(N)n1
inactive: max response [2] -11.4% and -26.2% | max response [3] -8.48% | max response [4] -23.5% and -25.3% | Potency [6] | Potency [7]

OC[C@H]1O[C@@H](O[C@H]2[C@H](O)[C@@H](O)[C@H](O)O[C@@H]2CO)[C@H](O)[C@@H](O)[C@@H]1O
inactive: max response [3] 2.58% | Potency [6] | Potency [7]

CCCCO
inactive: Potency [1] | outcome [8] | max response [2] -5.18% and -2.26% | max response [3] 4.7% | max response [4] 11.1% and -7.83% | Potency [6] | Potency [7]

CC1=CCC2CC1C2(C)C (centres undefined)
inactive: Potency [1] | outcome [8] | max response [2] -2.11% | max response [4] -5.13% | Potency [6] | Potency [7]

O=c1n(CC2CO2)c(=O)n(CC2CO2)c(=O)n1CC1CO1 (centres undefined)
inactive: outcome [8] | max response [2] -19.7% and -11.1% | max response [3] 6.57% | max response [4] -25.2% and -21.7% | outcome [5] | Potency [6] | Potency [7]
active: Potency [1] 59.6 µM and 61.1 µM

CC(O)[C@@H]1NC(=O)[C@H](Cc2ccccc2)NC(=O)[C@H](C(C)O)NC(=O)[C@H](CCCCN)NC(=O)[C@H](Cc2c[nH]c3ccccc23)NC(=O)[C@H](Cc2ccccc2)NC(=O)[C@H](Cc2ccccc2)NC(=O)[C@H](CC(N)=O)NC(=O)[C@H](CCCCN)NC(=O)[C@@H](NC(=O)CNC(=O)[C@H](C)N)CSSC[C@@H](C(=O)O)NC(=O)[C@H](CO)NC1=O (some centres undefined)
inactive: max response [3] 1.43% | Potency [6] | Potency [7]

CC(=O)[O][Al][O]C(C)=O
inactive: max response [3] -11.1% | Potency [6] | Potency [7]

CC(C)(CO)[C@@H](O)C(=O)NCCCC(=O)O
inactive: max response [3] -4.37% | Potency [6] | Potency [7]

O=C1NC(=O)[C@H]2[C@@H]1[C@@H]1C=C[C@H]2C1
inactive: max response [3] -6.7% | Potency [6] | Potency [7]

CN[C@@H]1[C@@H](O)[C@@H](O[C@@H]2[C@@H](O)[C@H](O[C@H]3O[C@H](CN)[C@@H](O)[C@H](O)[C@H]3O)[C@@H](N)C[C@H]2NC(=O)C(O)CN)OC[C@]1(C)O (some centres undefined)
inactive: max response [3] 16.8% | Potency [6] | Potency [7]

O=C(c1cc2ccccc2o1)N1CCN(Cc2ccccc2)CC1
inactive: max response [3] 7.29% | Potency [6] | Potency [7]

CCCCCCCCCCCCCCCC(=O)OC[C@@H](O)[C@H]1OC[C@H](O)[C@H]1O
inactive: max response [3] -10.2% | Potency [6] | Potency [7]
